Of roughly 7,900 targets only a part is listed; those with a hit were picked by preference. About 0.6% of all pairs of compound and target were hits. A number with no mark means an inactive call.
Key:
Assay in all cases: log2 fold change, soluble protein after heating vs DMSO (PISA); higher = thermal stabilisation; K562 cells, 10 uM, 30 min; active = over 0.2 and 3.5 SD of the protein, either way, in both replicates (recomputed)
erlotinib = compound: C#Cc1cccc(Nc2ncnc3cc(OCCOC)c(OCCOC)cc23)c1 [erlotinib]
Procedure, shortened: (§1)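 Soluble protein was defined as the supernatant after 21,000xg for 90 min. It came from K562 cells at 2×10^6 cells/mL given 10 μM compound for 30 min, heated in aliquots for 3 min across 48°C-58°C, pooled, and extracted in PBS with 0.5% NP-40 at 4°C, and was quantified by TMTpro 16plex LC-MS/MS with equalised channel sums. Thermal stability against control samples, from duplicates, is reported as log2 fold change.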

[1] = compound: C/C(=N\NC(=O)C1=CC(=CC=C1)S(=O)(=O)N2CCOCC2)/C3=C(C=CC(=C3)Cl)O
Procedure, shortened: as §1

[2] = compound: C1=CC(=C(C=C1Cl)C2=NC3=NC=CN=C3C(=N2)NC4=CC=NC=C4)F
Procedure, shortened: as §1

[3] = compound: C1=CC(=CC=C1C2=NC3=C(N2)C=C(C=C3)C(=O)N)OC4=CC=C(C=C4)Cl
Procedure, shortened: as §1

[4] = compound: C1=CC2=C(C=CC(=C2)/C=C\3/C(=O)NC(=NCC4=CC=CS4)S3)N=C1
Procedure, shortened: as §1

[5] = compound: C1=CC2=NC=CN=C2C=C1/C=C/3\C(=O)NC(=O)S3
Procedure, shortened: as §1

[6] = compound: C1=CC=C(C=C1)C2=NC(=C(N2)C3=CC=NC=C3)C4=CC(=C(C=C4)Cl)O
Procedure, shortened: as §1

[7] = compound: C1=CC=C2C(=C1)C3=NNC4=CC=CC(=C43)C2=O
Procedure, shortened: as §1

[8] = compound: C1CCN(C1)C(=O)NC2=CC=CC(=C2)NC3=NC=C(C(=N3)NCCC4=CN=CN4)Br
Procedure, shortened: as §1

[9] = compound: C1CN(CCC1(CC2=CC=C(C=C2)Cl)N)C3=NC=NC4=C3C=CN4
Procedure, shortened: as §1

UniProt O43513, sequence (O43513 whole entry, looked up): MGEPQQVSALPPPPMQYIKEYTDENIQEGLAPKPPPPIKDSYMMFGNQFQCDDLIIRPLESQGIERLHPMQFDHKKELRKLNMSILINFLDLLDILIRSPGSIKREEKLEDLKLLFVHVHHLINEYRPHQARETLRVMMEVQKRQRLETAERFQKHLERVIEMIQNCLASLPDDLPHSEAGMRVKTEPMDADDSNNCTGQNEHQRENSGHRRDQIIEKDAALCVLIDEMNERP
UniProt P07948, sequence (P07948 whole entry, looked up): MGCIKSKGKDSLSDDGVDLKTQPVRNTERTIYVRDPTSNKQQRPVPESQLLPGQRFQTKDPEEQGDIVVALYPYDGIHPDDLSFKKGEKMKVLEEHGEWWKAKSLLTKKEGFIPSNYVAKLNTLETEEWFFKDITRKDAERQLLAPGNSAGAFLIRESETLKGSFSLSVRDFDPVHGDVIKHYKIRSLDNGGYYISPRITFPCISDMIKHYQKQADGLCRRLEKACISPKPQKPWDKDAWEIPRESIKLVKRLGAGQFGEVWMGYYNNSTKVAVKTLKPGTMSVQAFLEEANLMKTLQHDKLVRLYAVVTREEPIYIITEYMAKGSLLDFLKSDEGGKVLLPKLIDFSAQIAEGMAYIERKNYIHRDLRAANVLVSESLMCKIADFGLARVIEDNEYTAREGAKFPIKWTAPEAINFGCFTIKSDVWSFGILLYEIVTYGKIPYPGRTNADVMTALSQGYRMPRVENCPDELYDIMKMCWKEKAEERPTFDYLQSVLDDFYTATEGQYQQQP
UniProt Q8WWC4, sequence (Q8WWC4 whole entry, looked up): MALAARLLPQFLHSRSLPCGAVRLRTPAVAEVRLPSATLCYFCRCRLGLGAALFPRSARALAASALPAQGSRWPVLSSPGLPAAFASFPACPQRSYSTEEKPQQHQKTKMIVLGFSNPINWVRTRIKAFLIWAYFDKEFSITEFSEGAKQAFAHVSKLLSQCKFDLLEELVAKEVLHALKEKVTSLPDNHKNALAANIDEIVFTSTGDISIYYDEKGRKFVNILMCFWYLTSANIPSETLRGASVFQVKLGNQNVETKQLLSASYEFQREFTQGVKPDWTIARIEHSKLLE
UniProt Q16539, sequence (Q16539 whole entry, looked up): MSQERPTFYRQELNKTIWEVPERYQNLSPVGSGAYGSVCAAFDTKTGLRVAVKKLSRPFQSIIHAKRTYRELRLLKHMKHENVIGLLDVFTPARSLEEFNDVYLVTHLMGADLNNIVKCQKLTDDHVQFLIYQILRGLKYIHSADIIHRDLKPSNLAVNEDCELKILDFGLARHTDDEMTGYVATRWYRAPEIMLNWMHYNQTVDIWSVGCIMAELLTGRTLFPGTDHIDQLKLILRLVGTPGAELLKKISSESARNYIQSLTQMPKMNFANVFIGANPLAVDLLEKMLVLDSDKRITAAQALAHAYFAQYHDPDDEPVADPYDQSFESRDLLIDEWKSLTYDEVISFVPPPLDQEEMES
UniProt Q8NE86, sequence (Q8NE86 whole entry, looked up): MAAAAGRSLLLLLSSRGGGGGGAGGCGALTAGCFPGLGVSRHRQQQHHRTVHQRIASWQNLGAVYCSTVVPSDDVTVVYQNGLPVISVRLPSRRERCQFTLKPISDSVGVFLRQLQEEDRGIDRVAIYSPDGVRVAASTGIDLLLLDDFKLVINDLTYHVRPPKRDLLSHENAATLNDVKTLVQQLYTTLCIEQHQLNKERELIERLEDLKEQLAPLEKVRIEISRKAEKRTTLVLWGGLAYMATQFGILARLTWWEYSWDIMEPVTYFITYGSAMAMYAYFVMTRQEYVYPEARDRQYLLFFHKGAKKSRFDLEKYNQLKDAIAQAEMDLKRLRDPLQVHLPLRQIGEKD
UniProt Q9Y4K4, sequence (Q9Y4K4 whole entry, looked up): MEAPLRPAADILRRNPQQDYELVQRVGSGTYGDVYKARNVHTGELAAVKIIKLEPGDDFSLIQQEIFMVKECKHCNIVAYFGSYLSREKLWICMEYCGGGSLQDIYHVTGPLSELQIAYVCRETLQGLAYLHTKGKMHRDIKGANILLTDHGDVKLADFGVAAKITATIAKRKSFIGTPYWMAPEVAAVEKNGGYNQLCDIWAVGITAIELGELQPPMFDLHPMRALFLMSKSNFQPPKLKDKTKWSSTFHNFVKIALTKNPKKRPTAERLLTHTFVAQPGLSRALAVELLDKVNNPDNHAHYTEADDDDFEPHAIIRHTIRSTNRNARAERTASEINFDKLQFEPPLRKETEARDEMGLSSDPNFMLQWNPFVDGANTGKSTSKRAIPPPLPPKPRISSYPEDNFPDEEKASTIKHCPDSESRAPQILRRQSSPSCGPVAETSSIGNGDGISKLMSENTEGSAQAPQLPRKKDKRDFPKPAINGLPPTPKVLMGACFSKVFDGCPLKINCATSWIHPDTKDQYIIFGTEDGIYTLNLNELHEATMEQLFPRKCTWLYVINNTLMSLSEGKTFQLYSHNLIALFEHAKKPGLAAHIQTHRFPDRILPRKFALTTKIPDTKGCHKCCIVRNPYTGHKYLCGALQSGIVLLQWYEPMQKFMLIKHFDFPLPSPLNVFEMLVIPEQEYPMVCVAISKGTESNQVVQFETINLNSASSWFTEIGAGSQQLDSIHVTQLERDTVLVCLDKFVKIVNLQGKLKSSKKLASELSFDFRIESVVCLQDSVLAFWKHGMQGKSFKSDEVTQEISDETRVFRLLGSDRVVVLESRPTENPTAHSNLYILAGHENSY
UniProt Q14739, sequence (Q14739 whole entry, looked up): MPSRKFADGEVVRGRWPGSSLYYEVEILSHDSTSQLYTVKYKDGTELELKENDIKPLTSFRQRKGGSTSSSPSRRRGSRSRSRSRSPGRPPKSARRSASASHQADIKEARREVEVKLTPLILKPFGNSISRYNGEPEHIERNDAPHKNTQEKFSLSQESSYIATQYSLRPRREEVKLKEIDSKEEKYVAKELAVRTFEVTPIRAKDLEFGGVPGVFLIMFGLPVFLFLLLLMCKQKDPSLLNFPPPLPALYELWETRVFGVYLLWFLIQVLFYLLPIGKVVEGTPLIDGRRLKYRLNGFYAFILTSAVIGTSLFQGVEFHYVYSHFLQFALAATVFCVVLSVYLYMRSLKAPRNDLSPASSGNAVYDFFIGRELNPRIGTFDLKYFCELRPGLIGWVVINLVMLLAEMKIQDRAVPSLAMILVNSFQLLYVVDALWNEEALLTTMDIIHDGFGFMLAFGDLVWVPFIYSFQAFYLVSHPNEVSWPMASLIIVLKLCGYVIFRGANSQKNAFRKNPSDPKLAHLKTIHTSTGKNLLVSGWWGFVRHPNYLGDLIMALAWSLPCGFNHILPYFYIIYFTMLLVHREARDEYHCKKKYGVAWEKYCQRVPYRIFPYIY
UniProt Q9UBF1, sequence (Q9UBF1 whole entry, looked up): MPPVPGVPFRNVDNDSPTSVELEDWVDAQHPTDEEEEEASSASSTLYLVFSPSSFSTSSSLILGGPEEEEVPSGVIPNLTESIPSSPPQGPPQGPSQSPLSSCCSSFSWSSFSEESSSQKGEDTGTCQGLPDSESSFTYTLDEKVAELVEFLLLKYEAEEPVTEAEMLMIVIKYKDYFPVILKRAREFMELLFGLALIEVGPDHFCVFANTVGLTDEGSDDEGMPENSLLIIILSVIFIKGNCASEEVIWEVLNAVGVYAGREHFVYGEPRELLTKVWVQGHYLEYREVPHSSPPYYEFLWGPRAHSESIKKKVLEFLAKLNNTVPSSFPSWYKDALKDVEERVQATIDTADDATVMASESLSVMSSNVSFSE
UniProt Q08334, sequence (Q08334 whole entry, looked up): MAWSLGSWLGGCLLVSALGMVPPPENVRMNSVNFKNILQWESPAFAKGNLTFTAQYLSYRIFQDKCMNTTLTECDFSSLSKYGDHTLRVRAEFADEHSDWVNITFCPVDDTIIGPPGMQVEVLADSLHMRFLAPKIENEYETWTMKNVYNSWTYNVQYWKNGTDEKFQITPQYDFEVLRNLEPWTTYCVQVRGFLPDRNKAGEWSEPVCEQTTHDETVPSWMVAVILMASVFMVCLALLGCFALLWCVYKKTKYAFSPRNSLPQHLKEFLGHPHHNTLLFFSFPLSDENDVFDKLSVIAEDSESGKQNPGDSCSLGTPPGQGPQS
UniProt Q96LU5, sequence (Q96LU5 whole entry, looked up): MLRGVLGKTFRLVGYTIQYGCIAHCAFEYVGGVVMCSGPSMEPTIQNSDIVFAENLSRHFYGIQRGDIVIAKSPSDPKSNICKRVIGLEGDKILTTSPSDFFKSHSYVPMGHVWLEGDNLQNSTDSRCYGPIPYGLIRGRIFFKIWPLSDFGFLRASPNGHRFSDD
UniProt Q6UWB1, sequence (Q6UWB1 whole entry, looked up): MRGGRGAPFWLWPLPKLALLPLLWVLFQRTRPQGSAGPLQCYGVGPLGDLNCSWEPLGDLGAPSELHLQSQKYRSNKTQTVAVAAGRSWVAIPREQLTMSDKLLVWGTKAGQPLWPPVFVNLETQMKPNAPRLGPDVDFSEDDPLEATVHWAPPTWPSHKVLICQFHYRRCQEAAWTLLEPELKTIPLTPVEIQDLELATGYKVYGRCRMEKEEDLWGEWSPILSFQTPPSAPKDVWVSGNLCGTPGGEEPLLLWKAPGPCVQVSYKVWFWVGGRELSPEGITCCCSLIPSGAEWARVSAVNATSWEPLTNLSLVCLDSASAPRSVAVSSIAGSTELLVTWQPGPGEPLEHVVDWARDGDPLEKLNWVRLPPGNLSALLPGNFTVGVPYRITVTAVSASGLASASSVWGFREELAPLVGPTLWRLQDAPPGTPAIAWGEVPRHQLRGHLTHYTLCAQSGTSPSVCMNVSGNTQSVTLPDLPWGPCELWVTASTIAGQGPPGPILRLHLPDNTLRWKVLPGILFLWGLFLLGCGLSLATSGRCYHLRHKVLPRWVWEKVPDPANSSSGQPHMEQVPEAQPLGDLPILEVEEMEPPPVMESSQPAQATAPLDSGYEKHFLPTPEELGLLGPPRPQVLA
UniProt P49006, sequence (P49006 whole entry, looked up): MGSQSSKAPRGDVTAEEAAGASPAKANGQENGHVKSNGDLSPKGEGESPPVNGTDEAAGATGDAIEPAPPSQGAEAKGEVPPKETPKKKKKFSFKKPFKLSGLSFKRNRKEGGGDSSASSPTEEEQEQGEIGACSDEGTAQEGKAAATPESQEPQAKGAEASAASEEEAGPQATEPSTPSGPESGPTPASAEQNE

| Target | log2 fold change (erlotinib) | log2 fold change [1] | log2 fold change [2] | log2 fold change [3] | log2 fold change [4] | log2 fold change [5] | log2 fold change [6] | log2 fold change [7] | log2 fold change [8] | log2 fold change [9] |
| --- | --- | --- | --- | --- | --- | --- | --- | --- | --- | --- |
| LBR (UniProt Q14739) | 0.009 | 0.122 | 0.043 | -0.016 | 0.029 | 0.034 | 0.059 | -0.002 | 0.037 | 0.21 |
| MAIP1 (UniProt Q8WWC4) | -0.02 | 0.006 | -0.012 | 0.002 | 0.02 | 0.042 | 0.066 | 0.037 | -0.024 | 0.012 |
| IMMP1L (UniProt Q96LU5) | 0.053 | -0.018 | 0.01 | -0.017 | 0.104 | -0.022 | -0.084 | -0.046 | 0.041 | 0.013 |
| LUZP1 (UniProt Q86V48) | -0.094 | -0.035 | -0.328 | -0.01 | -0.131 | -0.095 | -0.091 | -0.187 | -0.06 | -0.297 |
| LMBR1 isoform 3 (UniProt Q8WVP7) | 0.148 | -0.016 | -0.034 | 0.071 | -0.046 | 0.081 | -0.14 | -0.013 | 0.037 | 0.15 |
| LGALS8 isoform 2 (UniProt O00214) | -0.011 | -0.034 | -0.282 | 0.062 | -0.038 | -0.059 |  | 0.036 | 0.043 | 0.039 |
| MED7 (UniProt O43513) | 0.065 | -0.109 | 0.041 | 0.053 | 0.065 | 0.015 | 0.017 | -0.152 | -0.114 | 0.039 |
| KIF21A isoform 4 (UniProt Q7Z4S6) | 0.017 | 0.056 | -0.043 | -0.016 | -0.023 | 0.006 | -0.075 | -0.065 | -0.144 | -0.233 |
| MED17 (UniProt Q9NVC6) | 0.017 | 0.064 | -0.077 | 0.072 | -0.083 |  | 0.094 | -0.034 | -0.194 | -0.047 |
| LYN isoform 2 (UniProt P07948) | -0.387 | 0.117 | -0.234 | -0.152 | 0.146 |  |  | -0.163 |  |  |
| MARCKSL1 (UniProt P49006) | -0.001 | 0.072 | -0.047 | -0.02 | -0.031 | -0.039 | -0.015 | -0.063 | -0.005 | 0.039 |
| KHDC4 (UniProt Q7Z7F0) | -0.005 | 0.14 | 0.009 | -0.058 | 0.089 | 0.084 | 0.074 | -0.041 | -0.042 | 0.025 |
| MBLAC1 (UniProt A4D2B0) | 0.074 | -0.042 |  | 0.026 | 0.036 | 0.019 | 0.002 | -0.024 |  |  |
| KIAA1324L (UniProt A8MWY0) | 0.036 | -0.077 | 0.003 | 0.05 | 0.092 | -0.068 | 0.003 | -0.042 | -0.03 | 0.064 |
| IL27RA (UniProt Q6UWB1) | -0.082 | 0.04 | -0.147 | 0.007 | 0.021 | 0.048 | 0.064 | 0.068 | -0.011 | 0.075 |
| LUM (UniProt P51884) | -0.147 | -0.043 | 0.095 | 0.039 | 0.063 |  | -0.057 | -0.068 | 0.185 | 0.307 |

| Target | log2 fold change (erlotinib) | log2 fold change [1] | log2 fold change [2] | log2 fold change [3] | log2 fold change [4] | log2 fold change [5] | log2 fold change [6] | log2 fold change [7] | log2 fold change [8] | log2 fold change [9] |
| --- | --- | --- | --- | --- | --- | --- | --- | --- | --- | --- |
| MAP3K20 isoform 2 (UniProt Q9NYL2) | -0.002 | -0.128 | 0.051 | 0.052 | -0.091 |  |  | -0.168 | -0.004 | 0.007 |
| MCCC2 (UniProt Q9HCC0) | 0.019 | 0.123 | 0.03 | 0.004 | -0.04 | 0.011 | 0.047 | 0.004 | 0.004 | 0.035 |
| MAPK14 isoform 2 (UniProt Q16539) | 0.313 | -0.051 | 0.936 (active) | -0.136 | 0.01 | -0.013 | 1 (active) | 0.207 | 0.021 | -0.102 |
| ITGA2B (UniProt P08514) | -0.046 | -0.051 | 0.023 | 0.06 | -0.023 |  | 0 | -0.133 | 0.065 | -0.13 |
| MELK (UniProt Q14680) | 0.067 | -0.067 | 0.018 | 0.027 | 0.033 | 0.009 |  | 0.031 | -0.027 | -0.086 |
| LEPROT (UniProt O15243) | 0.06 | 0.034 | 0.081 | 0.088 | 0.119 |  |  | -0.058 | -0.011 | 0.001 |
| LRRFIP1 (UniProt Q32MZ4) | 0.072 | -0.045 | -0.027 | 0.018 | -0.01 | 0.052 | -0.024 | -0.042 | 0.056 | 0.041 |
| LAMP2 isoform 2 (UniProt P13473) | -0.072 | 0.02 | 0.041 | 0.082 | -0.022 | 0.088 |  | -0.007 | 0.018 | 0.049 |
| IL10RB (UniProt Q08334) | 0.05 | -0.089 | -0.106 | 0.053 | 0 | -0.03 |  | 0.029 | 0.037 | 0.075 |
| MCU (UniProt Q8NE86) | 0.007 | 0.042 | 0.083 | 0.008 | 0.027 | 0.013 | 0.001 | 0.014 | 0.004 | 0.013 |
| MAP4K5 (UniProt Q9Y4K4) | -0.001 | 0.057 | 0.05 | 0.051 | 0.143 | -0.025 | -0.039 |  | -0.083 | 0.152 |
| IPO13 (UniProt O94829) | -0.045 | -0.018 | 0.05 | -0.037 | 0.025 | 0.021 | -0.059 | -0.033 | 0.013 | -0.062 |
| MAGEC2 (UniProt Q9UBF1) | -0.026 | 0.024 | -0.099 | -0.018 | -0.003 | 0.03 | -0.011 | -0.004 | -0.022 | 0.051 |
| LEMD3 (UniProt Q9Y2U8) | 0.102 | 0.091 | 0.109 | -0.007 | 0.003 | -0.05 | -0.01 | 0.169 | -0.063 | -0.029 |
| LPIN3 isoform 2 (UniProt Q9BQK8) | 0.053 | 0.062 | 0.038 | -0.045 | 0.108 | 0.022 | -0.048 | 0.022 | 0.002 | -0.014 |
| LRRFIP1 isoform 4 (UniProt Q32MZ4) | -0.122 | -1.2 (active) | -0.121 | -0.006 | -0.045 |  |  | 0.072 |  |  |
